Experimental data published in PubChem BioAssay.
Activity calls are given as the source filed them.

Key:
[1] = binders of probe aFSTL3 on microarray, primary screen, stem cell growth factor project, biochemical, small-molecule microarray, fluorescence 635/667 (AID 1064); conditions: higher = more signal;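 note: measures binding of the biotinylated anti-FSTL3 antibody to printed compounds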
[2] = binders from COS7 lysate, DM2A8 probe, primary screen, torsin A project, cell lysate, small-molecule microarray, fluorescence 635/667 (AID 1065); conditions: higher = more signal, COS7 lysate expressing mutant human TOR1A
[3] = binders of probe aFGF2 on microarray, primary screen, stem cell growth factor project, biochemical, small-molecule microarray, fluorescence 635/667 (AID 1067); conditions: higher = more signal;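 note: measures binding of biotinylated aFGF2 protein to printed compounds on slides; z-score merges feature fluorescence and signal-to-noise across triplicate slides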
[4] = binders of probe aFGF10 on microarray, primary screen, stem cell growth factor project, biochemical, small-molecule microarray, fluorescence 635/667 (AID 1071); conditions: higher = more signal;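 note: score merges 667 nm spot intensity and signal to noise from triplicate slides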
[5] = target: Neurogenic locus notch homolog protein 2 (Homo sapiens) (UniProt Q04721); test: Notch2 binders on small-molecule microarrays, primary screen, biochemical, small-molecule microarray, 635 nm fluorescence, stem cell growth factors (AID 1073); conditions: Notch2 binding, higher = more signal
[6] = target: Pro-neuregulin-1, membrane-bound isoform (Homo sapiens) (UniProt Q02297); test: NRG1 binders on small-molecule microarrays, primary screen, psychiatric disease protein project, biochemical, small-molecule microarray, fluorescence 635/667 (AID 1075); conditions: NRG1 binding, 635 nm fluorescence, higher = more signal;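 note: score combines 667 nm spot fluorescence with signal to noise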
[7] = test system: Neuregulin-1 EGF-like domain; test: binders of neuregulin-1 EGF-like domain, primary screen, biochemical, small-molecule microarray, 635 nm fluorescence (AID 1081); conditions: small-molecule microarray binding, higher = more signal;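 note: binding of the protein to compounds printed on small-molecule microarray slides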
[8] = FRG1 promoter luciferase signal modulators, primary screen, FRG1 inhibition for FSHD, cell-based, C2C12 myotubes, firefly/Renilla luciferase, luminescence (AID 1084); conditions: higher = more signal, called active from +8 up or from −8 down
[9] = binders of probe aFST on microarray, primary screen, stem cell growth factor project, biochemical, small-molecule microarray, fluorescence 635/667 (AID 1086); conditions: higher = more signal;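 note: score merges 667 nm fluorescence with signal-to-noise of each printed compound spot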
[10] = binders of probe aHhip on microarray, primary screen, stem cell growth factor project, biochemical, small-molecule microarray, fluorescence 635/667 (AID 1087); conditions: higher = more signal;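 note: score merges spot fluorescence at 667nm with spot signal to noise ratio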
[11] = test system: PRMT1 (protein arginine N-methyltransferase 1); test: PRMT1 binders on small-molecule microarrays, primary screen, biochemical, small-molecule microarray, 635 nm fluorescence (AID 1088); conditions: small-molecule microarray binding, higher = more signal;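 note: binding of Prmt1 protein to compounds spotted on small-molecule microarray slides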
[12] = yeast growth modulation, basal conditions, primary screen, YJM789 clinical isolate, OD600, 24 h (AID 1089);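 note: growth of clinical yeast isolate S. cerevisiae YJM 789 seeded 1000 cells per well; test concentration not given here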; conditions: S. cerevisiae YJM789 growth, higher = more signal, called active from +8 up or from −8 down
[13] = fission yeast growth modulation, primary screen, strain 972, OD600, 24 h, no modulator (AID 1090);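 note: basal condition with compound alone and no growth modifier present; test concentration not given here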; conditions: S. pombe 972 growth, higher = more signal, called active from +8 up or from −8 down
[14] = S. cerevisiae growth modulation with rapamycin, primary screen, strain BY4716, OD600, 96 h (AID 1091); conditions: higher = more signal, called active from +8 up or from −8 down; note: test concentration not given here
[15] = target: Torsin-1A-interacting protein 2 (Homo sapiens) (UniProt Q8NFQ8); test: LULL1 binders on small-molecule microarray, primary screen, cell lysate, human LULL1 lysate, 635/667 nm fluorescence (AID 1092); conditions: hLULL1 lysate binding, 635 nm fluorescence, higher = more signal;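 note: probe is lysate of COS7 cells overexpressing human LULL1; score merges per-feature 667 nm fluorescence with signal-to-noise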
[16] = E. coli growth modulation, two-sided OD650, primary screen, E. coli filamentation project, strain DRC41, 24 h (AID 1093); conditions: OD650, 24 h, higher = more signal, called active from +8 up or from −8 down;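 note: MC1000 strain lacking acrAB efflux and sulA so SOS filamentation is blocked; test concentration not given here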
[17] = small-molecule microarray binders of probe aLefty2, primary screen, biochemical, biotinylated probe, 635/667 nm fluorescence (AID 1094); conditions: higher = more signal;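 note: score merges spot fluorescence near 667 nm with spot signal-to-noise ratio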
[18] = test system: Noggin (protein binding on small-molecule microarray); test: Noggin binders on small-molecule microarray, primary screen, biochemical, 635/667 nm fluorescence (AID 1095); conditions: 635 nm fluorescence, higher = more signal;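 note: score merges 667 nm feature fluorescence with signal to noise over triplicate slides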
[19] = target: Neurogenic locus notch homolog protein 3 (Homo sapiens) (UniProt Q9UM47); test: NOTCH3 binders on small-molecule microarray, primary screen, biochemical, 635/667 nm fluorescence (AID 1096); conditions: NOTCH3 binding, 635 nm fluorescence, higher = more signal
[20] = small-molecule microarray binders of probe aEGFR, primary screen, biochemical, biotinylated probe, 635/667 nm fluorescence (AID 1097); conditions: higher = more signal;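 note: probe is a biotinylated anti-EGFR antibody binding compounds printed on slides; score combines fluorescence near 667 nm and signal to noise of each spot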

Sequence of Neurogenic locus notch homolog protein 2 (Homo sapiens) (Q04721 whole entry, looked up, canonical isoform): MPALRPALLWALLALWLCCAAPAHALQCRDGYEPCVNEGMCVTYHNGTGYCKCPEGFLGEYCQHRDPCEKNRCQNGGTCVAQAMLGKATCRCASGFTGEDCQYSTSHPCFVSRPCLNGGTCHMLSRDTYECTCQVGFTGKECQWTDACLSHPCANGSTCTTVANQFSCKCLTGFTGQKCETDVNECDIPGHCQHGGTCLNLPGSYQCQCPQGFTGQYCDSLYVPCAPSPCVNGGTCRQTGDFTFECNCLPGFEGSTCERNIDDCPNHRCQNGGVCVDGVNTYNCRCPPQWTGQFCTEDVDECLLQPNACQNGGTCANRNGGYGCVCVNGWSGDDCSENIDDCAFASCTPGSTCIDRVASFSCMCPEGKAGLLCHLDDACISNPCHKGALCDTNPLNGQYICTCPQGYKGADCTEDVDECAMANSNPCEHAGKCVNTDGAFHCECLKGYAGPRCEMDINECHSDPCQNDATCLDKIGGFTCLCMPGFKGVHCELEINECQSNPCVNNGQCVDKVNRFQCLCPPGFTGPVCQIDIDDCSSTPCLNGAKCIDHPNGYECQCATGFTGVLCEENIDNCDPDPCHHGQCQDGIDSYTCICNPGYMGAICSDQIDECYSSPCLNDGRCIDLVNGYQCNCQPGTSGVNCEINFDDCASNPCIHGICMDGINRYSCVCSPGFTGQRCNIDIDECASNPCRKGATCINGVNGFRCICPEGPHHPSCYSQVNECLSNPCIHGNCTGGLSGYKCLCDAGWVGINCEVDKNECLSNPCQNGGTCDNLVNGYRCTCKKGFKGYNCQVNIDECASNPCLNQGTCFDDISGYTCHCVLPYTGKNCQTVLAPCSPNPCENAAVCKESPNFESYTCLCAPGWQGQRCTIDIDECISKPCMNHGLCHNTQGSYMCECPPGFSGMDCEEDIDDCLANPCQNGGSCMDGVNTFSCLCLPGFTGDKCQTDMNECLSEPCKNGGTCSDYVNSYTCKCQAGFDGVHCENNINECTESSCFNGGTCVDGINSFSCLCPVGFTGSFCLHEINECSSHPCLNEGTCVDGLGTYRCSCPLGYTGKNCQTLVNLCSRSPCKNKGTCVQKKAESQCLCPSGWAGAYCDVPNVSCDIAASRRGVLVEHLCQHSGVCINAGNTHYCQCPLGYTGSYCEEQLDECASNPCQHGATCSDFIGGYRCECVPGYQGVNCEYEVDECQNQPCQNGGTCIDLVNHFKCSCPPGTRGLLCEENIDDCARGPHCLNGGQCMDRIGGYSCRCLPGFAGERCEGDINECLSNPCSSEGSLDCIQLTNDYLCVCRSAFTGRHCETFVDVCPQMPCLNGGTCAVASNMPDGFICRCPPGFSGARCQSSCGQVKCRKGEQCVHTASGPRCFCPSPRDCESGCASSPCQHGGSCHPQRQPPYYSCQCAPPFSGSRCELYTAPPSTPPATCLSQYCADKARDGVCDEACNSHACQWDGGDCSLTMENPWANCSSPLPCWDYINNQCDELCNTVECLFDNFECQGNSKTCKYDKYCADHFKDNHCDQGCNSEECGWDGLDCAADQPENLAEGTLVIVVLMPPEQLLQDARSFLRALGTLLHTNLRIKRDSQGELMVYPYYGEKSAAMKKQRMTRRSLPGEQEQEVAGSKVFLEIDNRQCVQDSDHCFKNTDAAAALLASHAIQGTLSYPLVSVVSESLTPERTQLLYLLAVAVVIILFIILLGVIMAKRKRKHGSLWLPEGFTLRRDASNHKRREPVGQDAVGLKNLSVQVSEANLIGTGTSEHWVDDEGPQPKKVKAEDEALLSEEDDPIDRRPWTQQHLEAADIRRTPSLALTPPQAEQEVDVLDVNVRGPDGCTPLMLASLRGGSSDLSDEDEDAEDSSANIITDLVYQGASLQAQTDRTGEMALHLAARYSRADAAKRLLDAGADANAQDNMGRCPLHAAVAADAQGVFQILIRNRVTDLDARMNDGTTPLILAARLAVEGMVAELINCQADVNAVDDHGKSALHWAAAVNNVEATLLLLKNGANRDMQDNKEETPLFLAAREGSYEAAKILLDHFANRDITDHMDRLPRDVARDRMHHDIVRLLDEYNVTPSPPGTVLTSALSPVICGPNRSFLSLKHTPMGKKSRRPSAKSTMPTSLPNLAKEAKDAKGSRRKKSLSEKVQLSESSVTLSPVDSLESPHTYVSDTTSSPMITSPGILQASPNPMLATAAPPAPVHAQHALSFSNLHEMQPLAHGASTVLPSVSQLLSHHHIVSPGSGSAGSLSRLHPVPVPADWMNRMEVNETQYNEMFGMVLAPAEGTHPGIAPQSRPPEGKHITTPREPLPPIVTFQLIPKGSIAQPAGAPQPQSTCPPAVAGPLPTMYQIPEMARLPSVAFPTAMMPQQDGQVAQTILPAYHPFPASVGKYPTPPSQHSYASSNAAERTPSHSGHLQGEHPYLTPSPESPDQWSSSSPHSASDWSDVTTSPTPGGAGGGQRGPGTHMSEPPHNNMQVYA
Sequence of Torsin-1A-interacting protein 2 (Homo sapiens) (Q8NFQ8 whole entry, looked up): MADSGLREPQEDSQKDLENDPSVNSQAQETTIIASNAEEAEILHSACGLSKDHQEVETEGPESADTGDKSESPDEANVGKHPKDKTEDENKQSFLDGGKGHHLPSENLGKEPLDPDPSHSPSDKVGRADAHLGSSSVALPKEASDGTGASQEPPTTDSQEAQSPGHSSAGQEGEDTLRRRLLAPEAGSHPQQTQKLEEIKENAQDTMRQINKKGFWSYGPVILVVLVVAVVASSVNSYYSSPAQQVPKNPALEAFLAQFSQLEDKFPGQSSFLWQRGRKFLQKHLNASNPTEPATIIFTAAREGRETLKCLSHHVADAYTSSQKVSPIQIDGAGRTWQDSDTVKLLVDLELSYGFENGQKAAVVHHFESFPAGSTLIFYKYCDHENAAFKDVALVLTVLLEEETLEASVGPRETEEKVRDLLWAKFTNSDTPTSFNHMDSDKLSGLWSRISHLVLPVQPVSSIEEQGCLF
Sequence of Pro-neuregulin-1, membrane-bound isoform (Homo sapiens) (Q02297 whole entry, looked up, the tested form may be a part, canonical isoform): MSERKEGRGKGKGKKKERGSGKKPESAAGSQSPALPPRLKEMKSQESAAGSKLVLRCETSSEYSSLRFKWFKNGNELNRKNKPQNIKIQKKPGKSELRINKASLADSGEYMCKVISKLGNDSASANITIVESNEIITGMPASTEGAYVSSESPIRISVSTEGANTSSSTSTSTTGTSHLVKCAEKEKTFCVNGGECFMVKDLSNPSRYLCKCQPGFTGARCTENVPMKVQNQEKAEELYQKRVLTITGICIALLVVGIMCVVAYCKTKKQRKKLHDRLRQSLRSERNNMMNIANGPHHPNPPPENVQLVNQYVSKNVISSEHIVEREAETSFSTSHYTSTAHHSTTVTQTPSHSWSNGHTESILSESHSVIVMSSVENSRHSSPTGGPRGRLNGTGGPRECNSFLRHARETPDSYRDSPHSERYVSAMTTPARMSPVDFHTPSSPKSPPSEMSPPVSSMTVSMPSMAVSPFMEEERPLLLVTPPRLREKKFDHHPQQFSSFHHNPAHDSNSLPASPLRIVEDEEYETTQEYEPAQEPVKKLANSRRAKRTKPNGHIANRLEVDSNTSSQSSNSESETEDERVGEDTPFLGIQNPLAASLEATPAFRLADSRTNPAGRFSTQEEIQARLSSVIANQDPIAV

Row | SMILES | composite z-score [1] | composite z-score [2] | composite z-score [3] | composite z-score [4] | composite z-score [5] | composite z-score [6] | composite z-score [7] | z-score [8] | composite z-score [9] | composite z-score [10] | composite z-score [11] | z-score [12] | z-score [13] | z-score [14] | composite z-score [15] | z-score [16] | composite z-score [17] | composite z-score [18] | composite z-score [19] | composite z-score [20]
1 | CCN1C(C)=C(C(=O)OC)[C@@H](c2ccccc2)N2C(=O)[C@@]3(C(=O)OC)O[C@@]12[C@@H]1C(=O)N(c2ccccc2)C(=O)[C@@H]13 | -0.418 | 0.833 | -0.0924 | 0.877 | 1.14 | 0.75 | 0.892 | -0.909 (inactive) | 0.585 | 0.122 | 1.22 | -0.806 (inactive) | -1.23 (inactive) | -0.325 (inactive) | 1.2 | -0.0256 (inactive) | -0.19 | 1.21 | 0.983 | -0.087
2 | Cc1ccc(N2C(=O)c3ccccc3[C@](C)(C(=O)NCC(C)C)[C@@H]2c2ccc(CO)cc2)nc1 | 0.572 | -0.48 | 0.0988 | -0.662 | -1.02 | -1.05 | 1.4 | 0.613 (inactive) | -0.542 | 0.74 | -0.644 | 0.42 (inactive) | 0.374 (inactive) | 1.43 (inactive) | -1.71 | -0.277 (inactive) | 0.456 | -1.22 | -1.62 | 0.32
3 | [N-]=[N+]=NCc1ccccc1C[C@]1(C(N)=O)N=C(c2ccc(OCCCO)cc2)O[C@H]1c1ccccc1CN=[N+]=[N-] | 1.15 | 1.14 | 0.128 | 0.616 | 1.09 | 1.74 | 1 | -1.55 (inactive) | 0.823 | -0.3 | 1.32 | -2.38 (inactive) | -2.11 (inactive) | -0.525 (inactive) | 3 | -0.0236 (inactive) | 0.544 | 0.0263 | 0.904 | 0.145
4 | CC(C)[C@H]1NC(=O)[C@@]23C(=O)N[C@@H](Cc4ccccc4)C2[C@H](C)[C@@]2(C)O[C@H]2C3/C=C/C/C=C\CNC(=O)[C@H](C)NC1=O (stereo not given in full) | 0.11 | -0.663 | -0.164 | 0.51 | -1.59 | -0.967 | 0.754 | 0.194 (inactive) | -0.367 | -0.399 | -1.24 | 0.782 (inactive) | 0.469 (inactive) | 0.41 (inactive) | -0.62 | -0.823 (inactive) | -0.287 | -0.632 | -0.517 | -0.255
5 | C=CCc1cccc([C@H]2N[C@H](C(=O)O)CC[C@@H]2C)c1 | -0.746 | 0.604 | -0.221 | 0.502 | -0.441 | -0.0316 | 0.519 | -0.204 (inactive) | -0.099 | 0.122 | 0.453 | 0.468 (inactive) | 0.0843 (inactive) | 2.04 (inactive) | -0.0584 | 0.271 (inactive) | -0.203 | 1.17 | 0.245 | -0.0828
6 | C=CCC(OC(C)=O)[C@@H]1[C@@H](N(Cc2ccc(-c3cccc(C(F)(F)F)c3)o2)C(=O)Cc2ccc(F)cc2)c2cc(OCCCO)ccc2N1C(=O)c1ccc(-c2ccccc2)cc1 (stereo not given in full) | 0.142 | -0.0983 | -0.129 | -0.556 | -0.606 | -0.0704 | -0.387 | -0.245 (inactive) | 0.0417 | -0.236 | -0.621 | -0.182 (inactive) | -0.258 (inactive) | -0.507 (inactive) | 0.239 | -1.33 (inactive) | -0.166 | -0.325 | -0.362 | -0.238
7 | COCCOC(=O)N1C(=O)[C@@]2(c3ccccc31)[C@H](C(=O)N1CCc3cc(OC)c(OC)cc3C1)[C@H]1C(=O)O[C@H](c3ccccc3)[C@H](c3ccccc3)N1[C@@H]2c1ccccc1OCCO | 0.221 | 0.409 | -0.0009 | 0.66 | 0.809 | 0.607 | 1.04 | -0.381 (inactive) | 0.481 | 0.251 | 1.48 | 0.384 (inactive) | -0.0822 (inactive) | 5.51 (inactive) | 2.14 | 2.8 (inactive) | 0.0261 | 1.03 | 1.07 | -0.0717
8 | C[C@@H]1CC[C@H]2C(=O)N3[C@@H](CC[C@@H](C)[C@@H]3c3cccc(N4CCOCC4)c3)C(=O)N2[C@H]1c1cccc(N2CCOCC2)c1 | 0.0943 | 0.378 | -0.166 | 0.616 | 0.92 | 0.414 | 1.1 | -0.531 (inactive) | 0.619 | 1.3 | 0.52 | 0.123 (inactive) | 0.132 (inactive) | 0.651 (inactive) | 0.44 | 0.593 (inactive) | -0.275 | 0.252 | 0.464 | -0.012
9 | CC(C)C[C@@H]1NC(=O)[C@H](CC(C)C)NC(=O)[C@@]23C(=O)N[C@@H](Cc4ccccc4)C2[C@H](C)[C@@]2(C)O[C@H]2C3/C=C/CC/C=C/CNC1=O (stereo not given in full) | -0.3 | -0.135 | -0.0805 | 0.278 | 0.242 | 0.603 | 1 | -0.298 (inactive) | 0.0226 | -0.201 | 1.54 | -0.833 (inactive) | -2.66 (inactive) | -1.74 (inactive) | 2.01 | 0.194 (inactive) | -0.26 | 0.413 | 1.08 | -0.0697
